From ChEMBL document CHEMBL1961873, “Compounds: GSK PKIS; Assays: Nanosyn kinase panel” (2012)

What was measured:
[1] = biological target: Mitogen-activated protein kinase kinase kinase kinase 4 (Homo sapiens) (UniProt O95819); conditions: at 1 µM;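 further: reported figure is an averaged inhibition value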
[2] = biological target: Dual specificity mitogen-activated protein kinase kinase 1 (Homo sapiens) (UniProt Q02750); conditions: at 0.1 µM
[3] = biological target: Dual specificity mitogen-activated protein kinase kinase 1 (Homo sapiens) (UniProt Q02750); conditions: at 1 µM
[4] = biological target: Misshapen-like kinase 1 (Homo sapiens) (UniProt Q8N4C8); conditions: at 0.1 µM
[5] = biological target: Misshapen-like kinase 1 (Homo sapiens) (UniProt Q8N4C8); conditions: at 1 µM
[6] = biological target: T1, Serine/threonine-protein kinase 4 (Homo sapiens) (UniProt Q13043); conditions: at 0.1 µM
T1 sequence (whole entry): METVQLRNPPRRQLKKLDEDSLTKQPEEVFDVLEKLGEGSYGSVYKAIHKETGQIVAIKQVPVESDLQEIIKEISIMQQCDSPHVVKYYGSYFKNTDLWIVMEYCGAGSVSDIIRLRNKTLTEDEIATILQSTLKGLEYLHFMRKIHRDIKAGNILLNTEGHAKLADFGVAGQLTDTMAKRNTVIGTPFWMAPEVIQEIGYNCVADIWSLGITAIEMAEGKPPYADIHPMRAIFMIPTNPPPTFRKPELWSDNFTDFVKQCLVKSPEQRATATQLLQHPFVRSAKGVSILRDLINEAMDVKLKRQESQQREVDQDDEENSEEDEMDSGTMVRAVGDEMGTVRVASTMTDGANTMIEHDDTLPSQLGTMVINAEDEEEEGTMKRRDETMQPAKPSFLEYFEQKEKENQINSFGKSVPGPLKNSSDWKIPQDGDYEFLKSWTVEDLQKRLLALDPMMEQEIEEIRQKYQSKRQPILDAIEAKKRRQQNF

[7] = biological target: T1, Serine/threonine-protein kinase 4 (Homo sapiens); conditions: at 1 µM
[8] = biological target: T2, Serine/threonine-protein kinase 3 (Homo sapiens) (UniProt Q13188); conditions: at 0.1 µM
T2 sequence (whole entry): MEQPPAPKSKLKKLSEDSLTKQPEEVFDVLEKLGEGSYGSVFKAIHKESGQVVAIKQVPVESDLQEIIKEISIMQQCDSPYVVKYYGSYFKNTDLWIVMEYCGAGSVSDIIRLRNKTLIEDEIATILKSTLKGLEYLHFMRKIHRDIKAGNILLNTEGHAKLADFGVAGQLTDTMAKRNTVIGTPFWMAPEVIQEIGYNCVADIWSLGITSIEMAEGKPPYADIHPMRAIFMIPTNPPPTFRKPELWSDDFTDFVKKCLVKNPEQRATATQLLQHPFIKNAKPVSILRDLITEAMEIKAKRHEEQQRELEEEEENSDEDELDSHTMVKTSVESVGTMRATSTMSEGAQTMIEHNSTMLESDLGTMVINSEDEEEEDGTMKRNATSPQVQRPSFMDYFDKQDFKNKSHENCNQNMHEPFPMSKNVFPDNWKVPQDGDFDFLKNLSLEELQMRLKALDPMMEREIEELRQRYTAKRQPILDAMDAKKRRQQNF

[9] = biological target: T2, Serine/threonine-protein kinase 3 (Homo sapiens); conditions: at 1 µM
[10] = biological target: Serine/threonine-protein kinase 26 (Homo sapiens) (UniProt Q9P289); conditions: at 0.1 µM
[11] = biological target: Serine/threonine-protein kinase 26 (Homo sapiens) (UniProt Q9P289); conditions: at 1 µM
[12] = biological target: Serine/threonine-protein kinase PAK 1 (Homo sapiens) (UniProt Q13153); conditions: at 0.1 µM
[13] = biological target: Serine/threonine-protein kinase PAK 1 (Homo sapiens) (UniProt Q13153); conditions: at 1 µM
[14] = biological target: Serine/threonine-protein kinase PAK 2 (Homo sapiens) (UniProt Q13177); conditions: at 0.1 µM
[15] = biological target: Serine/threonine-protein kinase PAK 2 (Homo sapiens) (UniProt Q13177); conditions: at 1 µM
[16] = biological target: Serine/threonine-protein kinase PAK 3 (Homo sapiens) (UniProt O75914); conditions: at 0.1 µM
[17] = biological target: Serine/threonine-protein kinase PAK 3 (Homo sapiens) (UniProt O75914); conditions: at 1 µM
[18] = biological target: Serine/threonine-protein kinase PAK 5 (Homo sapiens) (UniProt Q9P286); conditions: at 0.1 µM
[19] = biological target: Serine/threonine-protein kinase PAK 5 (Homo sapiens) (UniProt Q9P286); conditions: at 1 µM
[20] = biological target: Serine/threonine-protein kinase PAK 6 (Homo sapiens) (UniProt Q9NQU5); conditions: at 0.1 µM;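 further: mean PAK6 inhibition reported from the GSK PKIS screen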
Serine/threonine-protein kinase PAK 6 (Homo sapiens), sequence (Q9NQU5 whole entry, looked up): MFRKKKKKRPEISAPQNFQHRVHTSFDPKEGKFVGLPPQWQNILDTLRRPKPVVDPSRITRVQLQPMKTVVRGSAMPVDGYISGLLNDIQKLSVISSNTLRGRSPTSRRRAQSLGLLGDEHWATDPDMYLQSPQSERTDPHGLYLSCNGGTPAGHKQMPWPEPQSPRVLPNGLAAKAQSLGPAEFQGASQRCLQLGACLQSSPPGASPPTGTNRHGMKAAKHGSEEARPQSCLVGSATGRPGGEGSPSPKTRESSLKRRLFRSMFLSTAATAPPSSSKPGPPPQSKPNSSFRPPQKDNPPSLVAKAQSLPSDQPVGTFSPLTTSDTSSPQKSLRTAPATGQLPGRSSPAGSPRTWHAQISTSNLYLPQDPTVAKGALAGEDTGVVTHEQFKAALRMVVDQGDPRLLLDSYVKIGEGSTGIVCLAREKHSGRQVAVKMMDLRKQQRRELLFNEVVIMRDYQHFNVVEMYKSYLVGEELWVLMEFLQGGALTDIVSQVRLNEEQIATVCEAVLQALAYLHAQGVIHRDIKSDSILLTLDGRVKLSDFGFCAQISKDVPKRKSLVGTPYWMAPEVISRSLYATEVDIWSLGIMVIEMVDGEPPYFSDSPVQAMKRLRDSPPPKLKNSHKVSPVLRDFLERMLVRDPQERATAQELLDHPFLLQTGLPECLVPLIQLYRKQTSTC

Serine/threonine-protein kinase PAK 3 (Homo sapiens), sequence (O75914 whole entry, looked up): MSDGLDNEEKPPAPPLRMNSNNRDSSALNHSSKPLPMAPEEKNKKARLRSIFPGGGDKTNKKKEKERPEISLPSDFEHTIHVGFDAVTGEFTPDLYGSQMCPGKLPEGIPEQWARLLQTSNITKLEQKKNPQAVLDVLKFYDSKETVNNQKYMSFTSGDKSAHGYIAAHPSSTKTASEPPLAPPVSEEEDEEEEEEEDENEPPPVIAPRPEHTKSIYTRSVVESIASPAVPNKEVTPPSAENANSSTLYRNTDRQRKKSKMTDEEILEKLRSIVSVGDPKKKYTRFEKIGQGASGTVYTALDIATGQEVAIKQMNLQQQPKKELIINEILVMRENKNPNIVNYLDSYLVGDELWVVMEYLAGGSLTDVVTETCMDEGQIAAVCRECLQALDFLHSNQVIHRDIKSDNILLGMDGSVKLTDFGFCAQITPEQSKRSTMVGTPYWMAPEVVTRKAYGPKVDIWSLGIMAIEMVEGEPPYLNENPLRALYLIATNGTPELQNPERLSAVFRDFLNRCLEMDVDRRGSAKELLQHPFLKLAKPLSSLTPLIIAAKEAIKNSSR
Mitogen-activated protein kinase kinase kinase kinase 4 (Homo sapiens), sequence (O95819 2-1239 limits assumed): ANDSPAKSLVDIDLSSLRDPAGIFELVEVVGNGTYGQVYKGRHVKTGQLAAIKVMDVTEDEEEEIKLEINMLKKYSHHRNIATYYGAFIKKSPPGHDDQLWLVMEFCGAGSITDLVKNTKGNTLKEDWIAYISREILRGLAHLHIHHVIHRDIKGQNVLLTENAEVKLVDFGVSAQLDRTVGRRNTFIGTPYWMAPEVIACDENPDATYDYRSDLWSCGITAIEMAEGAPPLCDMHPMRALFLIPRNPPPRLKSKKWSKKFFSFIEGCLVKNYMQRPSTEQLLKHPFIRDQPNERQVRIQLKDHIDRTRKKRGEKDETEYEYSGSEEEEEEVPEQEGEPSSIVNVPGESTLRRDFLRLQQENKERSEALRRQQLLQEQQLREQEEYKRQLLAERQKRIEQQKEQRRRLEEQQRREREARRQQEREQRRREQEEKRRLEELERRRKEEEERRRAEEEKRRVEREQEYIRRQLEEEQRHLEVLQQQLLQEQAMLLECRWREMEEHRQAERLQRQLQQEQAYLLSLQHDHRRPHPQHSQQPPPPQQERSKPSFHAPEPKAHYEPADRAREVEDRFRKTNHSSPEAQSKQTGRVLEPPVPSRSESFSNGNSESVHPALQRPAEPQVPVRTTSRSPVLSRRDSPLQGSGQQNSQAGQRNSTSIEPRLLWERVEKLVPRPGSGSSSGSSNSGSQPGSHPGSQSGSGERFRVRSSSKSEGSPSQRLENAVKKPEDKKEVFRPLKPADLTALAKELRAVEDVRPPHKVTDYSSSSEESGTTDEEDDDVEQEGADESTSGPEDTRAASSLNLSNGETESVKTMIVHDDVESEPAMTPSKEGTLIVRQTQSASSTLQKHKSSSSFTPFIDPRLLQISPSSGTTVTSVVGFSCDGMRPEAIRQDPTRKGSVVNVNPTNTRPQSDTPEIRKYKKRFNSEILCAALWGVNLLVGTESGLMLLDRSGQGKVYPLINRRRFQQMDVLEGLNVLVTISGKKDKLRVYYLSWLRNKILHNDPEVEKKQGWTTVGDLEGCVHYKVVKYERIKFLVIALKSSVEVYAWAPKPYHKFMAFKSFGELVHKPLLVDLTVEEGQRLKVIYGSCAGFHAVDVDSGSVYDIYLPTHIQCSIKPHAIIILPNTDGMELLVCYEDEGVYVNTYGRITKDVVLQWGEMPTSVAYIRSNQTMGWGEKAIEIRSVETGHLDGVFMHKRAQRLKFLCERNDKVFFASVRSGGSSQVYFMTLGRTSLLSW
Serine/threonine-protein kinase PAK 5 (Homo sapiens), sequence (Q9P286 whole entry, looked up): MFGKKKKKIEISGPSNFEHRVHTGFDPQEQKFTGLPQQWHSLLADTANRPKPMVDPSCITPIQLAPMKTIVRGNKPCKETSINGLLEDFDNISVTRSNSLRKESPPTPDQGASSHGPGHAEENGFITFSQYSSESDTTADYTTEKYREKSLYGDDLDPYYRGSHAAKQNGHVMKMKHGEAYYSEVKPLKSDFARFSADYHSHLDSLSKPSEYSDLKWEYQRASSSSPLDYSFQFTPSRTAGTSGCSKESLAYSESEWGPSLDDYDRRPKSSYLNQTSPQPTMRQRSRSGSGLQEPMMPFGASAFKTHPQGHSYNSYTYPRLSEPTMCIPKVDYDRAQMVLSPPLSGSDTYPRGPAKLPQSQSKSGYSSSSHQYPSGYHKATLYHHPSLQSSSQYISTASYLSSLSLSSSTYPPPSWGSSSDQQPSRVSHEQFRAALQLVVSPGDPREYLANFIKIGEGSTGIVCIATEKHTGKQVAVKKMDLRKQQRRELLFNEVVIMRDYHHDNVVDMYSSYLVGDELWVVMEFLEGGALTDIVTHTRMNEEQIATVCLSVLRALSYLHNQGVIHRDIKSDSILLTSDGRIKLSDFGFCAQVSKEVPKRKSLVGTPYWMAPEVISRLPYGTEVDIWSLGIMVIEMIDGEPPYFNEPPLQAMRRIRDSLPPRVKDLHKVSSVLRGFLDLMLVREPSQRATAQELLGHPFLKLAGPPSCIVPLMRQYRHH
Serine/threonine-protein kinase 26 (Homo sapiens), sequence (Q9P289 2-416 limits assumed): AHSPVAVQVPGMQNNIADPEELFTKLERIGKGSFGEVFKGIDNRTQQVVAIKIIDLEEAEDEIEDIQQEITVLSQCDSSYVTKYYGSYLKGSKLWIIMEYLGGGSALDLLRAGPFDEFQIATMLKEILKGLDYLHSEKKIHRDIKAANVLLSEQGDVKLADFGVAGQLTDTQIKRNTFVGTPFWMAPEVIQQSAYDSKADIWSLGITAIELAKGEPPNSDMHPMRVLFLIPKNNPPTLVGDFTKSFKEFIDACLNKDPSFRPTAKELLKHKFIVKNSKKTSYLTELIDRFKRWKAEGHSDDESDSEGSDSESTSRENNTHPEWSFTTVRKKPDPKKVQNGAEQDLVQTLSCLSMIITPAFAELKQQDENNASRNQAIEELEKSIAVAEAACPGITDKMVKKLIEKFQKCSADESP
Serine/threonine-protein kinase PAK 1 (Homo sapiens), sequence (Q13153 whole entry): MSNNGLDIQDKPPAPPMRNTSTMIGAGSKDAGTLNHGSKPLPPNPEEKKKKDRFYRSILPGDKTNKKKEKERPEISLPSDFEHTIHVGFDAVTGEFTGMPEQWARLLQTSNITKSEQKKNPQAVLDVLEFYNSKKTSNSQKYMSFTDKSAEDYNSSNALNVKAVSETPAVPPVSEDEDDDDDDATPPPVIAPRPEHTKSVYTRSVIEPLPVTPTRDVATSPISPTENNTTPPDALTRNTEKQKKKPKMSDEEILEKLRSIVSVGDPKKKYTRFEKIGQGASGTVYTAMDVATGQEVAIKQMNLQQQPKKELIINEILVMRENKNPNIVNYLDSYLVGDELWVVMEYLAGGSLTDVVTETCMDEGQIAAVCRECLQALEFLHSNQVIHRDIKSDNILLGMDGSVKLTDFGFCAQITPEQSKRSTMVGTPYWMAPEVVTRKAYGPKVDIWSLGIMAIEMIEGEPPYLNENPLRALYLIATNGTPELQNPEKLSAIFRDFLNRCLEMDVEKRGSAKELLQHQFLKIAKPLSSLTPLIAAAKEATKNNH
Serine/threonine-protein kinase PAK 2 (Homo sapiens), sequence (Q13177 whole entry): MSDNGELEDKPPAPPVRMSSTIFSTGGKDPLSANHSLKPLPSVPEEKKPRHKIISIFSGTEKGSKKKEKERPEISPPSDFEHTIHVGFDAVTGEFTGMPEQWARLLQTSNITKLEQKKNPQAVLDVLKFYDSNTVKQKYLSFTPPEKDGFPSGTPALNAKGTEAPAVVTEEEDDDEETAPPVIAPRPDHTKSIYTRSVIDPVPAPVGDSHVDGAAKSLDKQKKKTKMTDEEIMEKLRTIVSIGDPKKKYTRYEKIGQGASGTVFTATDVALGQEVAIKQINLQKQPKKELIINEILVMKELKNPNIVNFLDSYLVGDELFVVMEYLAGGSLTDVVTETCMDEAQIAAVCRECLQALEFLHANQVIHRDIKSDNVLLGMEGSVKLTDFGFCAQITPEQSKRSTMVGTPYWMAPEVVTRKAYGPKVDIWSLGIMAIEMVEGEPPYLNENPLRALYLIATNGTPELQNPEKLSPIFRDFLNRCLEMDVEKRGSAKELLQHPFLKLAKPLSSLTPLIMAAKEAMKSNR

Structure (SMILES) | inhibition [1] | inhibition [2] | inhibition [3] | inhibition [4] | inhibition [5] | inhibition [6] | inhibition [7] | inhibition [8] | inhibition [9] | inhibition [10] | inhibition [11] | inhibition [12] | inhibition [13] | inhibition [14] | inhibition [15] | inhibition [16] | inhibition [17] | inhibition [18] | inhibition [19] | inhibition [20]
CN(C)c1ccc2c(c1)/C(=C/Nc1ccc(S(N)(=O)=O)cc1)C(=O)N2 | 70% | 2.52% | 6.25% | 18.1% | 63.6% | 44.2% | 71.7% | 32.3% | 68% | 0.49% | 20.2% | 4.25% | 2.53% | -0.61% | 0.6% | 1.32% | 2.05% | -3.51% | -4.48% | 11.8%
Cc1nnc(-c2ccc(C)c(-c3ccc(C(=O)NCc4ccc(Cl)cc4)cc3)c2)o1 | 5.28% | 6.35% | 4.13% | 5.42% | 5.04% | 3.28% | 4.86% | 4.12% | 5.51% | -1.19% | 0.59% | 7.92% | 6.11% | 1.55% | 1.24% | 4.16% | 4.01% |  | -2.54% | -4.24%
C[C@@H](Oc1cc(-n2cnc3ccc(OCC4CCN(C)CC4)cc32)sc1C(N)=O)c1ccccc1Cl | 11.6% | 6.35% | 5.61% | 6.3% | 10.1% | 14.8% | 56.7% | 11.7% | 39.7% | -8.39% |  | 9.41% | 11.3% | 3.01% | 3.81% | 6.02% | 6.85% | 5.72% | 7.38% | 
COc1ccc2ncn(-c3cc(O[C@H](C)c4ccccc4Cl)c(C(N)=O)s3)c2c1 | 5.82% | 2.51% | 2.76% | 5.84% | 5.42% | 3.89% | 13% | 6.32% | 13.2% | -2.67% | -5.03% | 3.16% | 7.26% | 1.84% | 1.19% | 5.49% | 6.75% | 1.71% | 3.63% | -3.39%
COc1cc(Nc2ncc(-c3ccccc3)o2)cc(OC)c1OC | 26.4% | -0.87% | 0.69% | 0.26% | 17.3% | -2.33% | 0% | -4.02% | -1.87% | -0.19% | -4.83% | -0.3% | -0.52% | -1.31% | -0.61% | -1.91% | -0.07% | -0.92% | 7.2% | -5.44%
NC(=O)c1cc(-c2ccncc2)cc(-c2ccccc2)c1N | 32.3% | 6.3% | 5.89% | 11.2% | 26.1% | 3.19% | 6.8% | 3.96% | 3.58% | -0.07% | -1.56% | 7.55% | 6.44% | 2.07% | 2.41% | 7.15% | 6.71% | 1.02% | 2.18% | -0.84%
CN(c1ccc(NC(=O)Nc2c(Cl)cccc2Cl)cc1)c1ccnc(Nc2cccc(CS(C)(=O)=O)c2)n1 | 73.4% | 5.73% | 5.34% | 21.2% | 64.5% | 8.06% | 17.4% | 8.37% | 11.5% | 0.39% | -3.71% | -0.06% | 2.17% | 1.79% | 1.61% | 1.56% | 1.38% | 4.31% | 11.9% | 7.14%
